# From PubChem BioAssay (NCI)
# The panel holds about 83,000 compounds, 20% with a hit somewhere; the sample as a whole holds those more often.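 For each line, cells grew in 96-well plates with the test compound present at a single concentration for 48 hours.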 The source made the active and inactive calls.
# System: LOX IMVI melanoma
# Assay: NCI-60 one-dose screen, 48 h (100 = growth as untreated, 0 = no growth, -100 = all killed)
# Conditions: 10 µM unless noted
# Description: Growth inhibition of the LOX IMVI human tumor cell line is measured as a screen for anti-cancer activity. Cells are grown in 96 well plates and exposed to the test compound for 48 hours. Compounds are tested at a single concentration, which is 10^-5 M for most compounds. The reported endpoint is percent growth (GI% or GIPRCNT), where numbers from 0 - 100% represent growth inhibition, and numbers from -100% - 0 represent cell death. For example, a value of 40 represents 60% growth inhibition. A value of 0 means no net growth occurred over the course of the experiment. A value of -40 indicates 40% of cells at the beginning of the experiment died by the end of the experiment. A value of -100 means all cells are dead at the end of the experiment.
# NCI-60 Human Tumor Cell Lines Screen was performed using the standard one-dose NCI protocol, which is described in more detail at https://dtp.cancer.gov/discovery_development/nci-60/default.htm.
# Compounds with GIPRCNT values below 10 were considered active. Activity score was based on GIPRCNT using the following formula: […]
# Score is 0 for GIPRCNT values of 100 or above, 50 for GIPRCNT values of 0, and 100 for GIPRCNT values of -100.
row,SMILES,growth
1,CCOC(=O)C(Cc1ccccc1)n1c(O)c(C=Nc2ccc(C(=O)OCCN(CC)CC)cc2)sc1=O (stereo not given),93.7% (inactive)
2,CCc1c(C(=O)Nc2ccc3ccccc3c2)[nH]c(C)c1C(C)=O,96.3% (inactive)
3,COc1ccc(OC)c(C(=O)c2oc3ccc(Br)cc3c2N)c1,32.9% (inactive)
4,COC(=O)c1ccc2nc(-c3cc4ccccc4n3C)n(CCCCOc3cc4c(cc3OC)C(=O)N3CCC[C@H]3C=N4)c2c1,-54.7% (active)
5,CC(C)(C)c1cn2cccc(C(=O)N3CCN(CC(=O)Nc4ccc(Cl)cc4C(=O)c4ccccc4Cl)CC3)c2n1,63.5% (inactive)
6,O=C(/C=C/CN1CCCCC1)Nc1cc2c(Nc3ccc(F)c(Cl)c3F)ncnc2cc1OCCOC(F)F,12.5% (inactive)
7,Nc1c(C(=O)Nc2ccccc2)sc2nc3c(cc12)CCCCC3,22.1% (inactive)
8,O=C(Nc1ccc(F)c(Cl)c1)c1n[nH]c(=O)c2ccccc12,87.4% (inactive)
9,Cc1cc(NC(=O)COC(=O)c2sc3cc(F)ccc3c2Cl)no1,103% (inactive)
10,OC1CC2c3ccccc3C1c1ccccc12 (stereo not given),97.3% (inactive)
11,COc1cc(C2C=C(C)N=C3SC=C(C)N32)cc(OC)c1OC (stereo not given),-82.4% (active)
12,COc1ccc(-c2nc(-c3nc4ccc(F)cc4[nH]3)cc3c2[nH]c2ccccc23)cc1,29.5% (inactive)
13,Cc1nn(-c2ccc(Cl)cc2)c(=O)n1CCOc1ccccc1Cl,90.1% (inactive)
14,Clc1ccc2c(c1)NC1(CCSc3ccccc31)n1nccc1-2 (stereo not given),92.3% (inactive)
15,O=c1[nH]c(CN2CCN(c3ccccc3F)CC2)nc2sc3c(c12)CCC3,99.2% (inactive)
16,CCn1cc(C(=O)O)c(=O)c2cc(F)c(N3CCN(S(=O)(=O)c4cccc5ccccc45)CC3)cc21,-39% (active)
17,Nc1c(C(=O)Nc2cccc(Cl)c2Cl)sc2nc3c(cc12)C(=O)CCC3,95.5% (inactive)
18,CCCCC(N)(C(=O)O)C1CCCC1 (stereo not given),99.4% (inactive)
19,COc1cc(C(=O)N2CCN(C(=O)c3ccco3)CC2)c(N)cc1OCc1ccccc1,92.4% (inactive)
20,CC(C)C[C@H](NC(=O)[C@H](Cc1ccccc1)n1ccc(N2CCCCC2)cc1=O)B(O)O,-72.1% (active)

row,SMILES,growth
1,COc1cc(NC(=O)CSc2nc3ccc(C)cc3c(=O)n2-c2ccccc2)cc(OC)c1OC,75.9% (inactive)
2,O=C(c1c[nH]c2ccccc12)C(Sc1nc2ccccc2c(=O)[nH]1)c1ccccc1 (stereo not given),95.3% (inactive)
3,CCN(Cc1ccc(CN(CC)C(=O)C(Cl)(Cl)Cl)cc1)C(=O)C(Cl)(Cl)Cl,78.3% (inactive)
4,COc1cccc(NC(=O)c2sc3nc4c(cc3c2N)CCCC4)c1,40.5% (inactive)
5,Cc1ccc(Cn2c(-c3nonc3N)nc3ccccc32)cc1,71.7% (inactive)
6,O=C(NCCc1c[nH]c2ccccc12)C1Cc2ccccc2CN1C(=O)c1ccco1 (stereo not given),94.9% (inactive)
7,COc1cc2nc(SCc3cc(OC)c(OC)c(OC)c3)n(Cc3ccccc3)c(=O)c2cc1OC,37.7% (inactive)
8,C=C1C(=O)O[C@H]2[C@H]1CC/C(Cn1cc(-c3ccccc3C(F)(F)F)nn1)=C\CC[C@@]1(C)O[C@@H]21,-91.7% (active)
9,O=C(C[N+](=O)[O-])c1ccc(Cl)cc1,96.4% (inactive)
10,COc1cc(CNC(=O)CSc2nc3ccccc3c(=O)n2Cc2cc(OC)c(OC)c(OC)c2)cc(OC)c1OC,99.9% (inactive)
11,CCc1cccc(C)c1NC(=O)c1sc2nc3c(cc2c1N)C(=O)CCC3,37.9% (inactive)
12,O=S(=O)(NCCCNc1nccc(-c2c(-c3ccc(O)cc3)nc3sccn23)n1)c1ccc(F)cc1,-29.4% (active)
13,C=C1C(=O)O[C@H]2[C@H]1CC/C(COC(=O)NCc1cc(OC)c(OC)c(OC)c1)=C\CC[C@@]1(C)O[C@@H]21,54.3% (inactive)
14,CN(C)CCCNC(=O)C(c1ccccc1)c1ccccc1,89.3% (inactive)
15,Cc1cccc2cc(/C=C/C(=O)/C=C/c3ccc(Cl)cc3)c(=O)[nH]c12,4.24% (active)
16,C=C1C(=O)O[C@H]2[C@H]1CC/C(Cn1cc(-c3ccsc3)nn1)=C\CC[C@@]1(C)O[C@@H]21,-94.3% (active)
17,O=C(NNC(=S)Nc1ccccc1)c1ccccn1,25.9% (inactive)
18,COc1ccc(/C=C/C(=O)c2ccc(NC(=O)CN3CCN(c4cc5c(cc4F)c(=O)c(C(=O)O)cn5C4CC4)CC3)cc2)cc1,76.9% (inactive)
19,C=C1C(=O)O[C@H]2[C@H]1CC/C(COC(=O)NCCc1cccc(OC)c1)=C\CC[C@@]1(C)O[C@@H]21,3% (active)
20,Cc1sc(N=Nc2ccc(N(C)C)cc2)[n+]([O-])c1C,102% (inactive)
